PubChem BioAssay (NCATS)
Results filed as inconclusive are left out. A number with no mark means an inactive call. The call rests on the fitted dose curve; in most records, active means well fitted activation curve with a large enough effect in the main read-out, with a control signal flat (not every such curve was filed as active); inconclusive means small, poorly fitted or top-dose-only effect, or effect the other way, or a change in a side signal; inactive means flat fitted curve, though single readings scatter.

target: 3',5'-cyclic-AMP phosphodiesterase 4B (Homo sapiens) (UniProt Q07343); assay: qHTS Assay for Inhibitors of PDE-IV (AID 607); details: HEK293 ACTOne CNG channel cells, membrane potential fluorescence; series mostly up to 22.9 µM; activation (PDE inhibition): at the top concentration; further: % of control where 0% means no effect
Sequence (Q07343 whole entry, looked up): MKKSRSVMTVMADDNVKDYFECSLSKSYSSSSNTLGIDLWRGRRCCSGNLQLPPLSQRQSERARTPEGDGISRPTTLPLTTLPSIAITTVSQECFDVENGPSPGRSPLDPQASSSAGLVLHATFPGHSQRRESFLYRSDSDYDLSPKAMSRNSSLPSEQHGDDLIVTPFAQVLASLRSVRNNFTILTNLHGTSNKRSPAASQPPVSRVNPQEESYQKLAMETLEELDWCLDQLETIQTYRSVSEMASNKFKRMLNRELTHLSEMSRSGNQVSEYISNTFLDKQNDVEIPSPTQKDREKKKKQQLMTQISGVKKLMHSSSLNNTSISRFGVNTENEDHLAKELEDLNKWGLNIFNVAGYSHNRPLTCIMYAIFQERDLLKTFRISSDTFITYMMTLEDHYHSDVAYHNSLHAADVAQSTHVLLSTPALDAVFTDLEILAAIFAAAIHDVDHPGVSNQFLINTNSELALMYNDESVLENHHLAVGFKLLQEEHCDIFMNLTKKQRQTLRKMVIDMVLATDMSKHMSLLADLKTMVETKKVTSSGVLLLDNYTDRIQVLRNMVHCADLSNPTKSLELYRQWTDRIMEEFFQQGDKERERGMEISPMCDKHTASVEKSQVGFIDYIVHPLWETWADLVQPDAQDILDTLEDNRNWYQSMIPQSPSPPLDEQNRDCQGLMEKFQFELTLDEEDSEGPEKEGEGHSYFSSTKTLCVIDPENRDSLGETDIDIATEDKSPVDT
Excerpt: NIH Chemical Genomics Center [NCGC]
NIH Molecular Libraries Screening Centers Network [MLSCN]
The cyclic nucleotide phosphodiesterases (PDEs) are proteins that catalyze hydrolysis of 3', 5'-cyclic nucleotides, such as cyclic adenosine monophosphate (cAMP) and cyclic guanosine monophosphate (cGMP), to their corresponding 5'-nucleotide monophosphates. These enzymes play an important role in controlling cellular concentrations of cyclic nucleotides and have a central role in a variety of intracellular signaling events. cAMP PDEs are emerging as a promising class of drug targets in asthma and cardiovascular disease therapeutic areas.
There are no commercially available cell-based screening assays for PDE inhibitors: currently biochemical assays are done using pure substrates (cAMP or cGMP) and purified recombinant PDE enzymes. As with other biochemical screens on intracellular targets, false positives and false negatives may result from issues involving cell membrane permeability, cellular metabolism, and the like.
Here we report the development of a cell-based screening assay for cAMP phosphodiesterase (PDE) inhibitors. The assay is based on the BD ACTOne# technology (BD Biosciences) which utilizes a modified cyclic nucleotide-gated channel (CNG) to monitor intracellular cAMP changes in live cells. The CNG channel is localized on the plasma membrane, and opens when the intracellular cAMP level increases, resulting in ion flux and cell membrane depolarization. The influx of cations through the CNG channel can be quantified using membrane potential (MP) dyes. We modified the BD ACTOne technology to allow the detection of PDE inhibitors, and performed an inhibitor screen for PDE-IV, which is expressed endogenously in HEK293 cells. We optimized this assay in homogeneous 1536-well plate assay format for high throughput screening.
NCGC Assay Protocol Summary:
The medium contained 10% FBS (Invitrogen), 2 mM L-glutamine, and 250 ug/ml G418 (Cellgro) and 1 ug/ml puromycin (Clontech). ACTOneTM parental cells (BD Biosciences) were maintained in the same medium without puromycin.
The activity of the CNG channel was measured by BD ACTOneTM membrane potential dye kit (BD Biosciences). Forskolin, a positive control for cAMP activation and RO 20-1724, a PDE inhibitor, were both purchased from Sigma and solublized in DMSO.
Sequence,Parameter,Value,Description
1,Reagent,3 uL,1000 cells/well 1536 TC treated Black plate
3,Compound,0.5 uL,Kalypsys dispense RO 20-1724 100 uM final [A]
4,Reagent,3 uL,BD membrane potential dye
6,Compound,23 nL,Final concentration was 0.7nM to 22.9uM
8,Detector,EX 535 / EM 590 [B],Envision
Footnotes: [A] The stock 2 mM RO 20-1724 PDE inhibitor was made in 10 % DMSO. Parental cell line received 10 uM forskolin + 100 uM RO. [B] Envsion settings: Bottom Excitation 535/20 nm top emission 590/20, gain of 150 and 5 flashes per well.
Keywords: PDE, PDE-IV, cytotoxicity, flourescence, MLSMR, MLSCN, NIH Roadmap, qHTS, NCGC

| SMILES | activation (PDE inhibition) [%] |
| --- | --- |
| NS(=O)(=O)c1cc(Cl)c(Cl)c(S(N)(=O)=O)c1 | 2.14 |
| O=S(=O)(O)c1ccc2cc(N=Nc3cc(S(=O)(=O)O)c4cccnc4c3O)ccc2c1 | -0.869 |
| Cc1cc2nc3c(=O)[nH]c(=O)nc-3n(CC(O)C(O)C(O)CO)c2cc1C (stereo not given) | -5.86 |
| COc1nccc(-c2c(-c3ccc(F)cc3)ncn2C2CCC(O)CC2)n1 (stereo not given) | -22 |
| O=c1cc(-c2ccc(O)c(O)c2)oc2cc(O)cc(O)c12 | 4.5 |
| CCCCC(C=O)NC(=O)C(CC(C)C)NC(=O)OCc1ccccc1 (stereo not given) | -23.1 |
| CN[C@H]1[C@@H](O[C@@H]2[C@H](O[C@@H]3[C@@H](O)[C@@H](O)[C@@H](N=C(N)N)[C@@H](O)[C@@H]3N=C(N)N)O[C@H](C)[C@@]2(O)C=O)O[C@@H](CO)[C@@H](O)[C@H]1O | 7.43 |
| CCC(=C(CC)c1ccc(O)cc1)c1ccc(O)cc1 | 4.77 |
| NCC1CCC(C(=O)O)CC1 (stereo not given) | 2.09 |
| Cc1ccc(NC(=O)c2cccc(N(C)C)c2)cc1NC(=O)c1ccc(O)cc1 | -16.1 |
| COc1ccc(CCN(C)CCCOc2ccc(S(=O)(=O)c3[nH]c4ccccc4c3C(C)C)cc2)cc1OC | -27.4 |
| C=C1c2cccc(O)c2C(O)=C2C(=O)[C@@]3(O)C(O)=C(C(N)=O)C(=O)[C@@H](N(C)C)[C@@H]3[C@@H](O)[C@H]12 | 1.28 |
| NC(=O)c1nnn(Cc2cc(Cl)c(C(=O)c3ccc(Cl)cc3)c(Cl)c2)c1N | -3.39 |
| CN(C)c1ccccc1CN1CCCN(Cc2ccccc2N(C)C)C1c1ccncc1 | 8.34 |
| CC1C(=O)OC2C(O)C34C5CC(C(C)(C)C)C36C(OC(=O)C6O)OC4(C(=O)O5)C12O (stereo not given) | 4.58 |
